Screening results from PubChem BioAssay.
HCV inhibitor: qHTS Assay for Inhibitors of Hepatitis C Virus (HCV); Huh7.5.1 HCVcc-Cre infection, luciferase reporter, 44 h; actives 3.4% (n = 340,000); Potency, µM (series often up to 41.8 µM), inactives show at the highest dose activity change, negative = inhibition, actives largely listed as inhibitors; also: potency is read from the fitted curve at half-maximal effect; % is scaled to controls: 0 for no effect and ±100 for the full control effect
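Antiviral activity was scored by luciferase reporter output from cells infected with HCVcc-Cre (~0.5 moi) in presence of compound, 44 h infection period, cells seeded 1,000/well 4 h prior.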
Shiga toxin inh: A qHTS for Small Molecule Inhibitors of Shiga Toxin; Vero cells, Shiga toxin protein synthesis inhibition reporter; inhibition, % at 38.7 µM; actives 9.2% (n = 290,000); in the data active = inhibition mostly above about 28%, no sharp cut-off; inactive = mostly below about 43%; also: 0% is about no effect
Pf growth 48h: Primary qHTS for delayed death inhibitors of the malarial parasite plastid, 48 hour incubation; P. falciparum luciferase growth in erythrocytes, 48 h; AID 504832, 2011; actives 5.9% (n = 310,000); Potency, µM (doses to about 28.7 µM), without a hit: at the top dose activity change, negative = inhibition, actives largely listed as inhibitors; also: potency is read from the fitted curve at half-maximal effect; % is scaled to controls: 0 for no effect and ±100 for the full control effect
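Luciferase-expressing P. falciparum in infected erythrocytes (2% hematocrit, 0.1% parasitemia final) in RPMI 1640/0.5% Albumax were exposed to compound for 48 hours at 37 C, 5% CO2; growth read as luminescence.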
AMA1 RON2 block: qHTS for Inhibitors of AMA1-RON; Towards Development of Antimalarial Drug Lead: Primary Screen. Plasmodium falciparum AMA1 (3D7) - RON2 peptide interaction. AlphaScreen AMA1-biotinylated RON2 peptide binding. Potency, µM (titrated, usually from 58.2 µM), inactives show top-dose activity change, negative = inhibition, most hits filed as inhibitors. actives 0.2% (n = 360,000). AID 720542, 2013;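 also: potency is read from the fitted curve at half-maximal effect; 0% = vehicle wells and -100% = peptide control; nearly all actives have a fitted effect of over 45% in size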
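AMA1 (3D7) with his tag at 25 nM final met compounds first, then biotinylated RON2 peptide at 25 nM; detection used donor plus acceptor beads, 10 µg/mL apiece, read by AlphaScreen after 30 min at room temperature.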
Pf growth 96h: Primary qHTS for delayed death inhibitors of the malarial parasite plastid, 96 hour incubation; P. falciparum luciferase reporter growth, 96 h; Potency, µM (titrated, usually from 28.7 µM), for the others: at the highest dose activity change, negative = inhibition, hits mostly inhibitors; actives 6.9% (n = 320,000); AID 504834, 2011; also: potency is read from the fitted curve at half-maximal effect; % is scaled to controls: 0 for no effect and ±100 for the full control effect
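Erythrocytes infected with luciferase-expressing P. falciparum were dispensed at 2% hematocrit and 0.05% parasitemia (final), then incubated with compounds 96 hours at 37 C in 5% CO2. Luminescence after detection reagent addition reported growth.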
CHX counter: Cycloheximide Counterscreen for Small Molecule Inhibitors of Shiga Toxin; cell reporter, cycloheximide protein synthesis inhibition counterscreen; actives 12% (n = 300,000); AID 2314, 2010; max response, %; in the data active = max response mostly above about 13%, no sharp cut-off; inactive = mostly below about 14%; also: read at 38.3 µM for the half of the compounds with a filed dose; 0% is about no effect
Numbers without * were called inactive; ? = inconclusive; / = not tested or not shown. Rows were chosen to be rich in hits. Some 21% of all compounds tested hit in one or more screens of this group. Unless noted, calls follow the shape of the dose curve; as a rule, active = well fitted curve in the direction sought with a large enough effect; inconclusive = small, poorly fitted or top-dose-only effect, or another doubt; inactive = no such curve, though single readings can be large; an effect the other way counts as inactive or inconclusive.

SMILES	HCV inhibitor	Shiga toxin inh	Pf growth 48h	AMA1 RON2 block	Pf growth 96h	CHX counter
CCOc1ccc(/C=N/NC(=O)CNC(=O)c2ccc(S(=O)(=O)N3CCOCC3)cc2)cc1	18.3%	-16.6	-17.5%	-1.8%	20.0%	-5.7
Cc1cc(C)nc(NS(=O)(=O)c2ccc(NC(=O)CCC(=O)O)cc2)n1	17.3%	/	/	7.7%	/	/
CC(=O)Nc1ccc(NC2CCCCC2NS(=O)(=O)c2ccc(Cl)cc2)cc1 (stereo not drawn)	-12.9%	-14.6	3.5%	-7.9%	4.0%	-4.1
CCS(=O)(=O)c1nnnn1-c1ccccc1S(C)(=O)=O	/	17.2	9.28µM*	10.1%	/	20.0
CCN(CC)CCCn1c2c(c(SCC(=O)Nc3ccc(C)c(F)c3)nc1=O)CCC2	?	/	?	0.0%	?	/
CCOc1ccc(N(CC(=O)Nc2ccc(OC)cc2)C2=NC3CS(=O)(=O)CC3S2)cc1 (stereo not drawn)	16.7%	-4.6	5.9%	-4.4%	13.1µM*	-1.4
O=c1[nH]c2cc3ccccc3cc2nc1-c1nnnn1C1CCCC1	/	/	/	-9.2%	/	/
Cc1ccc(F)cc1C(=O)N1CCCCC1c1cc(C(=O)Nc2cccc(C#N)c2)no1 (stereo not drawn)	/	/	/	0.9%	/	/
Nc1nonc1-n1nnc(C(=O)N/N=C/C=C/c2ccccc2)c1CSC1=NCCS1	?	43.1*	?	76.1%	?	16.7*
FC(F)(F)c1nnc2c(Sc3ccccn3)nc3ccccc3n12	?	111.1*	9.28µM*	2.5%	3.3%	22.5*
COc1ccc(C(=O)C2CCCN(Cc3cccc(C)n3)C2)c(OC)c1 (stereo not drawn)	?	4.0	1.47µM*	12.9%	1.04µM*	-0.5
O=C(O)c1cccc(-c2ccc(/C=N/n3cnc4sc5c(c4c3=O)CCCC5)o2)c1	/	22.1	5.0%	/	19.1%	7.3
COc1cc(C(=S)N2CCOCC2)ccc1OC(=O)c1ccc(Br)cc1	14.9%	4.7	12.9%	-12.2%	5.22µM*	-0.9
c1ccc(CN2CCN(c3nc4ccccc4c4ccccc34)CC2)cc1	?	-11.5	/	-8.2%	/	1.7
Cc1ccc(-c2ccc(/C=C/C(=O)c3ccccc3)o2)cc1	3.9%	27.8	42.4%	-14.9%	3.3%	25.7*
CCN(CC)C(=O)c1cnn(-c2ccccc2)c1NC(=O)c1ccccc1F	15.1%	-7.4	-12.1%	-1.9%	0.928µM*	-1.0
Cc1cccc(NC(=S)NC(=O)Cc2ccccc2)c1C	?	15.5*	?	64.8%	-4.8%	8.0
Cc1ccc(-c2nc3cc(C)c(Br)c(C)n3c2Cc2ccsc2)cc1	/	/	/	28.6%	/	/
CCN(CC(=O)Nc1cc(OC)ccc1OC)Cc1nc2ccccc2c(=O)[nH]1	-28.2%	-8.0	-3.6%	101.3%	-22.4%	9.3
COc1ccc(N(CC(=O)Nc2ccc(OC)c(Cl)c2)S(=O)(=O)c2c(C)noc2C)cc1	?	-13.5	8.28µM*	1.0%	26.8%	-3.9
Cc1cccc(NC(=O)CNC(=O)c2sc3ccccc3c2Cl)n1	-8.0%	/	32.1%	-8.7%	58.3%	/
O=C(c1cccnc1)n1nc(-c2ccco2)nc1NCc1cccs1	5.9%	123.6*	56.7%	-7.1%	41.1%	36.9*
Nc1ncnc(Nc2ccccc2Cl)n1	-3.2%	3.6	116.2%	-0.2%	11.1%	16.7*
CC(C)(C)C1N=C(c2ccc3ccccc3c2)OC1=O (stereo not drawn)	16.7%	/	28.3%	-4.2%	22.4%	/
CCCSc1nc2cc(OC)c(OC)cc2c(=N)n1CCCN1CCOCC1	11.2µM*	17.4	11.7µM*	-20.2%	4.65µM*	-4.4
COc1cc2c(cc1NC(=O)CN(C)Cc1nc3ccccc3c(=O)[nH]1)oc1ccccc12	?	24.3	5.22µM*	19.2%	?	11.6
COCC(C)NC(=O)Cn1c(SCc2ccccc2)nc2ccccc21 (stereo not drawn)	-5.0%	1.8	-19.1%	6.3%	0.2%	5.7
